Records with an inconclusive call do not appear. A call without a number means that no potency is given here. Activity calls are given as the source filed them. The call rests on the fitted dose curve.

From PubChem BioAssay (Tox21) come the findings set out here.

The target of the assay is Acetylcholinesterase (Homo sapiens) (UniProt P22303). Briefly: Acetylcholinesterase (AChE) small molecule antagonists: colormetric cell-based qHTS assay (AID 1347395). Further: nearly all actives have a fitted effect of over 30% in size. Conditions: SH-SY5Y cells AChE activity, colorimetric (Ellman); series mostly up to 115 µM. An outline of the steps: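 Colorimetric read-out: DTNB detects thiocholine released when cellular AChE in SH-SY5Y cells hydrolyses acetylthiocholine. Cells attached overnight, received compound for 30 min at 37 C, then substrate mix for 90 min at 37 C.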
Chain of Acetylcholinesterase (Homo sapiens) (P22303 whole entry, looked up): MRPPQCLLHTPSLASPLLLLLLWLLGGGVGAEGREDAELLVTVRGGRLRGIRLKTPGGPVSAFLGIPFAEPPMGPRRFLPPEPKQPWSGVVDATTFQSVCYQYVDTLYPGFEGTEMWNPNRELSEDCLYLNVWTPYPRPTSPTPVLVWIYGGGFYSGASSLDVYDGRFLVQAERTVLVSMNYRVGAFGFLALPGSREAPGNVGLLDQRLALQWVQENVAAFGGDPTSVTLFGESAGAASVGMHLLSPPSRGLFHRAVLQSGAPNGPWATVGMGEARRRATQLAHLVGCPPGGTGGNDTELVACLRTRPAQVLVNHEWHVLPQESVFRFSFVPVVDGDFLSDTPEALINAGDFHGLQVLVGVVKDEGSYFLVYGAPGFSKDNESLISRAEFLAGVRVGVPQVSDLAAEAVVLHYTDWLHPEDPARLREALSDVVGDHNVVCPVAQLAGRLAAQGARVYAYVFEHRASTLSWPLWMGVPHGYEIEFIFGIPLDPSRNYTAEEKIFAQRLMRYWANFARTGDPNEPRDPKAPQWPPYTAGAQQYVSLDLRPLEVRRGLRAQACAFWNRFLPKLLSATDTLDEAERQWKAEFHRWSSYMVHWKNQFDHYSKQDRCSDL
Background: In qHTS, concentration-response curves come from the screen itself.
As for `O=C(O)c1c2ccccc2cc2ccccc12`, the Potency entry is “inactive”.
Consider `Cc1onc(-c2c(Cl)cccc2Cl)c1C(=O)N[C@@H]1C(=O)N2[C@@H]1SC(C)(C)[C@@H]2C(=O)O`, for which the Potency entry was “inactive”.
As for `CC(C)CCCCOC(=O)c1ccccc1C(=O)OCCCCC(C)C`, the Potency result was “inactive”.
In the case of `CC1(C)[C@@H](O)CC[C@]2(C)[C@H]3C(=O)C=C4[C@@H]5C[C@@](C)(C(=O)O)CC[C@]5(C)CC[C@@]4(C)[C@]3(C)CC[C@@H]12` it was “inactive”; in that of `CC(C)c1cccc(C(C)C)c1NC(=O)NS(=O)(=O)c1cc(C(C)(C)O)co1`, “inactive”.
To `CC(=O)OCC(=O)[C@@]1(OC(C)=O)[C@@H](C)C[C@H]2[C@@H]3C[C@H](F)C4=CC(=O)C=C[C@]4(C)[C@@]3(F)[C@@H](O)C[C@@]21C` belongs “inactive”; to `C=CCCCCCCCCCCCC`, “inactive”; to `NC(=O)c1ccccc1C(N)=O`, “inactive”.
To `O=Cc1ccc(F)cc1` belongs “inactive”; to `O=C1Cc2ccccc2N1c1c(Cl)cccc1Cl`, “inactive”.
Turning to `Cc1c[nH]c(=S)[nH]c1=O`, the Potency entry is “inactive”.
In the case of `CCOC(=O)CS` it was “inactive”; in that of `Nc1nc(-c2ccccc2)cs1`, “inactive”; in that of `CCCCCCCCCCCCN(CCCCCCCCCCCC)CCCCCCCCCCCC`, “inactive”.
To `COC(C)(C)CC(C)=O` belongs “inactive”.
As to `Cc1ccc(N(CCO)CCO)cc1`, the Potency entry is “inactive”.
`O=S(O)CO`: the Potency entry is “inactive”.
On to `Cc1nc(C)nc(N2C[C@@H](C)N(c3ccnc([C@@H](C)O)n3)[C@@H](C)C2)n1`, for which the Potency result was “inactive”.
Regarding `CC(O)CN(CCCN(C)C)CCCN(C)C` (stereo unspecified), the Potency entry is “inactive”.
Consider `OCCc1ccncc1`, for which the Potency entry is “inactive”.
Regarding `CCOC(=O)[C@@H](C)Oc1ccc(Oc2nc3ccc(Cl)cc3o2)cc1`, the Potency result is “inactive”.
